# Target: PDIA5
# Assay: pooled miR-30 sensor sort-seq; sequence = guide strand
# Conditions: shRNA
# Note: reference of the scale not given here.
row,Sequence,sensor-assay potency score (higher = more potent)
1,TCATACTGGAACAAGAACCGTC,0.647
2,TACTGGAACAAGAACCGTCCTT,0.0118
3,TCAACTTTCATCTTCTTGCACA,-0.596
4,TTGCACATGCTGCACCAGGGGG,-1.31

# Target: PDLIM4
# Assay: as above
# Conditions: shRNA
row,Sequence,sensor-assay potency score (higher = more potent)
1,TTGGTCTGCCATCTTCTGGCCC,-0.715
2,TGAGCTCTGTGCTCTCACCATT,-1.16
3,TGCACATGAAGCACTCGGGATG,-1.65
4,TAGAGCTTGTCCCGTGCCTTGA,-0.615
5,TCAGGATCGATGTGGATCCTGT,-1.13
6,TACACCGCCACCACGTCGTAGC,-0.286
7,TCGGAGCCCAGGTCGACTCTGC,-1.11
8,TTGTCCATATGGAGATCCCAGG,-1.39
9,TCACTGCACATGAAGCACTCGG,-0.799
10,AGACAGTGTGAGGTGATCGTGG,-1.1
11,TTGTGAGGGACTGGAAAGCGAG,-1.61
12,AAAGAAGTAACCACGCTGCTTG,0.146

# Target: PDP1
# Assay: as above
# Conditions: shRNA
row,Sequence,sensor-assay potency score (higher = more potent)
1,TTTTGAAGGTCAATGCTCCATT,-0.4
2,TTGAACTGAACTACAATGATTG,-0.787
3,TTGTCATTCAACTGGTCTGGGC,-1.11
4,TGAAACTGTATTCATTAGCTTT,-0.926
5,TGCATTTTCAATCTCTAGCAAA,-1.4
6,TTTAAGGATGCTATTGACTTGT,0.228
7,TACAACATGAGAATTGAACTGA,1.04
8,ATGATTGTAATGTCATCTCTGT,0.0872
9,TATTATAGTAGTATCTTTTTAA,-1.01
10,TATTCATTGTCATTCAACTGGT,-0.478
11,TTAGGAGGAATAAACTTGGTAT,-0.0779
12,TAGAACTGACATTTTTGCCGTC,0.378

# Target: PDZD4
# Assay: as above
# Conditions: shRNA
row,Sequence,sensor-assay potency score (higher = more potent)
1,TTTTATACAGCTCCACCTCCTC,-1.13
2,TACACCGTTAATCTGGATGATG,-1.18
3,TCACTTTGTACTGCTCCTCCGG,-0.937
4,TCGTCGGTCGTCATACCGCTGC,-0.818
5,TTGATCTCCAGGAGCTCACGGT,-0.853
6,TTTCAGTTTACGAGCACGCAGC,-0.95
7,TTCACTTTCCACTCCATGCGCG,-0.515
8,TCGTCGTCGGTCGTCATACCGC,-1.57
9,TTTGGCTGCAATGCTGTTGGGA,-0.7
10,TTGCAGGCCAAACTTGCGCAGG,-1.4
11,TGTCCTTGTCCGACTTCTCGGG,-0.294
12,TCATCCAGGAAGTCATCCCGGT,-0.501

# — the OligoGym collection
